Sampled rows, rich in hits. Any-hit rate of the full collection: about 21%.
VP16 counter – Gal4-VP16 reporter inhibition counter-screen; Drosophila S2 Gal4-VP16 UAS-luciferase, luminescence, 20 h; Potency, µM (top dose mostly 53.6 µM), inactives show at the highest dose activity, negative = inhibition, hits mostly inhibitors; actives 3.5% (n = 310,000); AID 2546;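 further: Gal4-VP16 expression switched on by copper sulfate through the metallothionein promoter; potency means the concentration at half of the fitted maximal effect; nearly all actives have a fitted effect of over 50% in size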
ELG1 repair inh – inhibitors of ELG1-dependent DNA repair in HEK293T cells; AID 504467; actives 2.3% (n = 330,000); HEK293T ELG1-luciferase reporter, luminescence, 16 h; DNA damage induced by 5-fluorouridine; Potency, µM (highest dose often 46.1 µM), inactives show at the highest dose activity change, negative = inhibition, hits mostly inhibitors; further: potency means the concentration at half of the fitted maximal effect; nearly all actives have a fitted effect of over 55% in size
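In this reporter screen, reduction of luminescence relative to DMSO vehicle indicated activity. Compounds and 5-fluorouridine were added together to 2,000 cells per well, incubated for 16 hr at 37 °C, then developed with ONE-Glo.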
TDP1 cell CPT – DT40-hTDP1 cell growth loss with CPT. chicken DT40 Tdp1-/-;hTDP1 cells + 20 nM CPT, ATP luminescence, 48 h. Potency, µM (doses to about 46.2 µM), for inactives: at the highest dose activity change, negative = growth inhibition, actives largely listed as inhibitors. actives 12% (n = 420,000); further: potency means the concentration at half of the fitted maximal effect; nearly all actives have a fitted effect of over 55% in size
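Chicken DT40 Tdp1-/- cells stably complemented with human TDP1 were seeded at 400 cells/well in medium containing 20 nM camptothecin, exposed to pin-transferred compounds, and grown at 37 °C for at least 48 hr. Viability was read as ATP luminescence.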
IL1B secr inh – blocks inflammasome-driven IL-1 beta release. THP-1 LPS/ATP IL-1B secretion, AlphaLISA, 16 h; stronger effect = lower value. activity change, % at 57.5 µM. actives 4.7% (n = 360,000). AID 743279; in the data active means activity change below about -50%; inconclusive means mostly about -30% to -49%
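THP-1 cells pretreated 1 hr with compounds (up to 57.5 uM final), then stimulated with LPS (250 ng/mL final) plus ATP (1.25 mM final); secreted IL-1B measured by AlphaLISA after 16 hr, decreased signal indicating inhibition.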
TDP1 cell noCPT – qHTS for Inhibitors of human tyrosyl-DNA phosphodiesterase 1 (TDP1): qHTS in cells in absence of CPT | DT40 Tdp1-/- hTDP1 cells, no CPT, ATP luminescence, 48 h | Potency, µM (series often up to 46.2 µM), inactives show at the highest dose activity change, negative = growth inhibition, most hits filed as inhibitors | actives 15% (n = 420,000) | AID 686978, 2013; further: potency means the concentration at half of the fitted maximal effect; nearly all actives have a fitted effect of over 55% in size
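Luminescent ATP content (CellTiter-Glo) served as the growth readout. Knockout chicken DT40 cells expressing human TDP1 were exposed to compounds without camptothecin for a minimum 48 hr at 37 °C.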
RORg inh – ROR gamma (mouse) transcription inhibition | Drosophila S2 Gal4-RORgamma UAS-luciferase reporter, 20 h | Potency, µM (titrated, usually from 53.6 µM), without a hit: at the top dose activity change, negative = inhibition, actives largely listed as inhibitors | actives 5.4% (n = 310,000); further: potency means the concentration at half of the fitted maximal effect; nearly all actives have a fitted effect of over 60% in size
Target sequence (P51450 whole entry, looked up, the tested form may be a part): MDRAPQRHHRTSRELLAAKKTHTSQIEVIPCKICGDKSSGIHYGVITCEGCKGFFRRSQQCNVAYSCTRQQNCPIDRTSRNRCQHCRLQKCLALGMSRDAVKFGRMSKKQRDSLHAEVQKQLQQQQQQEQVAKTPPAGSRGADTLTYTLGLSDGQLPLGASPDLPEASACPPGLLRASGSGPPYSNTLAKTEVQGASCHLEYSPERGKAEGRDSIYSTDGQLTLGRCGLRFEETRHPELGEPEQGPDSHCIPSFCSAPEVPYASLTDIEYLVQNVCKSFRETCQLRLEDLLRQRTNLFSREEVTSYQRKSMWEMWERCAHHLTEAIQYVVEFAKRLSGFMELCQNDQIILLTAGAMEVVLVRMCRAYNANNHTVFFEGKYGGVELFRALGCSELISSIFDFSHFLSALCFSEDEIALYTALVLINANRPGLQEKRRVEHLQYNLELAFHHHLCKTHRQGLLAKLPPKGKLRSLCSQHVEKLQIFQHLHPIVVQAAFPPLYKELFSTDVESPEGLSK
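Read-out: Photinus luciferase luminescence; inhibitors lower reporter signal. Insect Schneider cells with Gal4-ROR gamma fusion under metallothionein promoter, UAS reporter; 700 uM final copper sulfate induction, 20 hr, ambient temperature.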
Numbers without * were called inactive; [ ] = remark or other dose. Unless noted, the call rests on the fitted dose curve; in most records, active means well fitted curve in the direction sought with a large enough effect; inconclusive means small, poorly fitted or top-dose-only effect, or another doubt; inactive means no such curve, though single readings can be large; an effect the other way counts as inactive or inconclusive. On the % scale 0 is the no-effect control and ±100 the full control effect.

`NC(=O)N1N=C2/C(=C/c3ccccc3)CCCC2C1c1ccccc1` (stereo unspecified) gave VP16 counter -14%, ELG1 repair inh inconclusive, TDP1 cell CPT -20%, IL1B secr inh -57*, TDP1 cell noCPT inconclusive and RORg inh 1%.
Cc1nnc(NC(=O)CN2CCN(Cc3ccccc3)CC2)s1 was read as ELG1 repair inh 4%, TDP1 cell CPT -19%, IL1B secr inh 24 and TDP1 cell noCPT inconclusive.
For O=C(CSc1ccccc1)NCc1ccc2c(c1)CCN2C(=O)c1ccc(Cl)cc1 the results were TDP1 cell CPT -12% and TDP1 cell noCPT inconclusive.
For FC(F)(F)c1ccccc1-c1ccc2ncnc(NCc3cccnc3)c2c1 the results were VP16 counter inconclusive, TDP1 cell CPT 2.1µM*, TDP1 cell noCPT 7.3µM* and RORg inh inconclusive.
CCOC(=O)c1sc2ccc(S(=O)(=O)N3CCOCC3)cc2c1N was read as VP16 counter -6%, ELG1 repair inh -14%, TDP1 cell CPT inconclusive, IL1B secr inh -9, TDP1 cell noCPT -25% and RORg inh inconclusive.
COc1ccc(-c2nc(NC(=O)CCNC(=O)c3ccco3)sc2C)cc1 was read as VP16 counter -1%, ELG1 repair inh inconclusive, TDP1 cell CPT 23µM*, IL1B secr inh -2, TDP1 cell noCPT 18µM* and RORg inh inconclusive.
For CCN1C(=O)/C(=C/c2ccc(C)o2)N(C)C1=S the results were VP16 counter 13µM*, ELG1 repair inh inconclusive, TDP1 cell CPT -4%, IL1B secr inh -2, TDP1 cell noCPT 4% and RORg inh inconclusive.
Screening CNC(=O)c1c(NC(=O)c2nc3ccccc3s2)sc2c1CCC2 returned VP16 counter 8.9µM*, ELG1 repair inh inconclusive and RORg inh 7.1µM*.
For Cc1ccc2nc3c(cc2c1)c(NC(=O)c1ccccn1)nn3CC(C)C the results were VP16 counter 5µM*, ELG1 repair inh 23µM*, TDP1 cell CPT -7%, IL1B secr inh -17, TDP1 cell noCPT 7% and RORg inh 1.8µM*.
`COCCCNC(=O)c1[nH]c2cc(OC)ccc2c1Sc1ccc(C)cc1` gave TDP1 cell CPT -17% and TDP1 cell noCPT -9%.
O=C(c1ccc(NS(=O)(=O)c2ccccc2)cc1)N1CCN(Cc2ccc3c(c2)OCO3)CC1 was read as VP16 counter 1%, ELG1 repair inh inconclusive, TDP1 cell CPT inconclusive, IL1B secr inh -9, TDP1 cell noCPT inconclusive and RORg inh 40%.
`COc1ccc(NC(C)=O)cc1S(=O)(=O)Nc1cccc(S(=O)(=O)NC2=NCCC2)c1` gave ELG1 repair inh 17%, TDP1 cell CPT 0%, IL1B secr inh 13 and TDP1 cell noCPT 21%.
O=C(O)/C=C/C(=O)Nc1ccc(S(=O)(=O)N2CCCC2)cc1 was read as VP16 counter -4%, ELG1 repair inh -8%, TDP1 cell CPT -4%, IL1B secr inh -13, TDP1 cell noCPT inconclusive and RORg inh 12%.
Screening Cc1cc(C)c(S(=O)(=O)NCCS(=O)(=O)N2CCN(c3ccccc3)CC2)c(C)c1 returned TDP1 cell CPT 23µM* and TDP1 cell noCPT 18µM*.
`Cc1ccc(NC(=O)CSc2nc3ccc(NC(=O)c4ccco4)cc3s2)c(C)c1` gave TDP1 cell CPT 16µM* and TDP1 cell noCPT 7.3µM*.
For CC(C)CC1Nc2ncnc(N3CCCCC3)c2N(Cc2ccc(Br)cc2)C1=O (stereo unspecified) the results were ELG1 repair inh 11%, TDP1 cell CPT inconclusive, IL1B secr inh -5 and TDP1 cell noCPT 16µM*.
Screening Cn1c(=O)c2[nH]c(CN3CCN(Cc4ccccc4)CC3)nc2n(C)c1=O returned VP16 counter -19%, ELG1 repair inh -11%, TDP1 cell CPT -20%, IL1B secr inh 12, TDP1 cell noCPT -14% and RORg inh 5%.
For CN1CCN(c2nc3c(c(=O)n(C)c(=O)n3C)n2Cc2cccc3ccccc23)CC1 the results were VP16 counter 3%, ELG1 repair inh 16%, TDP1 cell CPT -6%, IL1B secr inh -17, TDP1 cell noCPT -30% and RORg inh 41%.
For Cc1ccc2[nH]cc(C(=O)NCc3cccs3)c(=O)c2c1 the results were VP16 counter -4%, ELG1 repair inh inconclusive, TDP1 cell CPT 23µM*, IL1B secr inh -71*, TDP1 cell noCPT 23µM* and RORg inh inconclusive.
Screening COc1cccc(C2(O)CC(C(F)(F)F)=NN2C(=O)c2ccccn2)c1 (stereo unspecified) returned VP16 counter 6.3µM*, ELG1 repair inh inconclusive, TDP1 cell CPT inconclusive, IL1B secr inh -13, TDP1 cell noCPT -10% and RORg inh 1.6µM*.
Screening COc1cc(SC)ccc1C(=O)NCC1CCCCC1 returned VP16 counter 5%, ELG1 repair inh inconclusive, TDP1 cell CPT inconclusive, IL1B secr inh inconclusive, TDP1 cell noCPT inconclusive and RORg inh 30%.
For O=C(CN1CCN(S(=O)(=O)c2ccccc2)CC1)N1CCc2ccccc21 the results were ELG1 repair inh -5%, TDP1 cell CPT -8%, IL1B secr inh 2 and TDP1 cell noCPT -12%.
For CC(=O)c1c(C)[nH]c(C(=O)OCC(=O)Nc2ccc(Cl)c(S(=O)(=O)N(C)C)c2)c1C the results were VP16 counter inconclusive, ELG1 repair inh 12µM*, TDP1 cell CPT 7.3µM*, IL1B secr inh -29, TDP1 cell noCPT 9.2µM* and RORg inh 19%.
`O=C(Cl)c1c(Cl)cccc1Cl` gave VP16 counter 4% and RORg inh 0%.
For CCOc1c(Cl)cc(C(=O)N(Cc2ccc(N(C)C)cc2)Cc2ccco2)cc1Cl the results were TDP1 cell CPT 23µM* and TDP1 cell noCPT 13µM*.

Screening results from PubChem.
